In PubChem BioAssay (Tox21):
Results filed as inconclusive are left out. Active and inactive are the calls of the source. Unless noted, calls come from the whole dose curve; as a rule, active = well fitted curve in the direction sought with a large enough effect in the repeat runs; inconclusive = weak or mixed curves; inactive = no such curve, though single readings can be large; an effect the other way counts as inactive or inconclusive.

How the values were obtained:
[1] = A CellTox Green Cytotoxicity Assay to monitor cytotoxicity in HEK293 cells - 32 hour (AID 1224881); note: nearly all actives have a fitted effect of over 40% in size; note: potency is the fitted concentration of half-maximal effect
Summary of the method: (§1)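 Fluorescence from a DNA-binding dye excluded by viable cells was measured repeatedly in the same HEK293 wells (600 cells/well) during continuous compound exposure at 37 C. Each assay gives one read point: 0, 8, 16, 24, 32 or 40 h.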

[2] = A CellTox Green Cytotoxicity Assay to monitor cytotoxicity in HepG2 cells - 32 hour (AID 1224883); note: nearly all actives have a fitted effect of over 50% in size; note: potency is the fitted concentration of half-maximal effect
Summary of the method: (§2)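 Real-time cytotoxicity: fluorescence of a cell-impermeant cyanine dye binding DNA of dead HepG2 cells, measured repeatedly (0–40 h) during compound exposure at 37 C. Cells seeded 600/well with reagent, dosed after 5 h.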

[3] = A CellTox Green Cytotoxicity Assay to monitor cytotoxicity in HEK293 cells - 8 hour (AID 1224884); note: nearly all actives have a fitted effect of over 35% in size
Summary of the method: as §1

[4] = qHTS RealTime-Glo MT Cell Viability Assay in HepG2 cells - 16 hour (AID 1224885); note: nearly all actives have a fitted effect of over 50% in size
Summary of the method: (§3)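 Cells + NanoLuc/prosubstrate dispensed (600 cells/well) → 5 h at 37 C/5% CO2 → compounds in DMSO transferred → 40 h incubation at 37 C, luminescence read at 0, 8, 16, 24, 32, 40 h.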

[5] = qHTS RealTime-Glo MT Cell Viability Assay in HEK293 cells - 24 hour (AID 1224886); note: nearly all actives have a fitted effect of over 50% in size; note: potency is the fitted concentration of half-maximal effect; for activity change, negative = cytotoxicity: top concentration of the series differs between compounds
Summary of the method: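 Tox21 10K qHTS, HEK293, 600 cells/well, RealTime-Glo reagent co-dispensed with cells; 5 h preincubation, compound by pintool, 37 C, luminescence at 0–40 h.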

[6] = qHTS RealTime-Glo MT Cell Viability Assay in HEK293 cells - 8 hour (AID 1224887); note: top concentration of the series differs between compounds; nearly all actives have a fitted effect of over 50% in size
Summary of the method: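 Luminescence, which tracks viable cell number through reduction of the prosubstrate to a NanoLuc substrate, was read over continuous 37 C culture. Cells (600/well) were premixed with reagent and rested 5 h before 23 nL of compound in DMSO was pinned.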

[7] = A CellTox Green Cytotoxicity Assay to monitor cytotoxicity in HEK293 cells - 16 hour (AID 1224888); note: nearly all actives have a fitted effect of over 35% in size
Summary of the method: as §1

[8] = qHTS RealTime-Glo MT Cell Viability Assay in HepG2 cells - 0 hour (AID 1224889); note: nearly all actives have a fitted effect of over 50% in size; note: potency is the fitted concentration of half-maximal effect
Summary of the method: as §3

[9] = A CellTox Green Cytotoxicity Assay to monitor cytotoxicity in HepG2 cells - 8 hour (AID 1224890); note: nearly all actives have a fitted effect of over 45% in size
Summary of the method: as §2

[10] = qHTS assay to identify small molecule antagonists of the estrogen receptor alpha (ER-alpha) signaling pathway using the BG1 cell line in the presence of 0.1 nM 17-beta-estradiol - cell viability counter screen (AID 1259241); note: nearly all actives have a fitted effect of over 40% in size
Summary of the method: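 Cells were plated and left 24 hr, compounds in DMSO were pinned in, 17beta-estradiol was added to 0.1 nM final, and after 22 hr CellTiter-Fluor reagent was added for 30 min before fluorescence was read.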

[11] = qHTS assay to identify small molecule antagonists of the androgen receptor (AR) signaling pathway using the MDA cell line in the presence of 0.5 nM R1881 - cell viability counter screen (AID 1259242); note: nearly all actives have a fitted effect of over 45% in size
Summary of the method: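 Live-cell protease activity was measured by CellTiter-Fluor fluorescence after 30 min. Before that, MDA-kb2 MMTV-luciferase cells had 16 hr at 37C without CO2, exposed to test compounds and 0.5 nM R1881 final.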

[12] = target: Androgen receptor (Homo sapiens) (UniProt P10275); assay: qHTS assay to identify small molecule antagonists of the androgen receptor (AR) signaling pathway using the MDA cell line in the presence of 0.5 nM R1881 (AID 1259243); note: nearly all actives have a fitted effect of over 50% in size
Summary of the method: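 Luminescent reporter readout (ONE-Glo, 30 min, room temperature) after 16 hr co-treatment of MDA-kb2 cells with test compounds and 0.5 nM R1881 final, at 37C without CO2. The MMTV-driven luciferase responds to both AR and GR.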

[13] = target: Estrogen receptor (Homo sapiens) (UniProt P03372); assay: qHTS assay to identify small molecule antagonists of the estrogen receptor alpha (ER-alpha) signaling pathway using the BG1 cell line in the presence of 0.1 nM 17-beta-estradiol (AID 1259244); note: nearly all actives have a fitted effect of over 50% in size; note: potency is the fitted concentration of half-maximal effect
Summary of the method: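 Luciferase luminescence (ONE-Glo, 30 min at room temperature) was read after 22 hr at 37C exposure to compounds plus 17beta-estradiol at 0.1 nM final. Cells were VM7Luc4E2 with endogenous ER-alpha and an ERE-driven luciferase, pre-cultured 5 days in hormone-depleted medium.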

[14] = qHTS assay to identify small molecule HDAC inhibitors (AID 1259364); note: top concentration of the series differs between compounds; nearly all actives have a fitted effect of over 45% in size
Summary of the method: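 Luminescence read after 30 min room-temperature HDAC-Glo incubation measures cellular class I/II HDAC activity. Compounds were applied for 2 hr at 37 C to HCT-116 wild-type cells seeded the day before.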

[15] = qHTS assay to identify small molecule HDAC inhibitors - cell viability counter screen (AID 1259365)
Summary of the method: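 Counter screen in wild-type HCT-116 cells: compounds dissolved in DMSO are pin-transferred onto overnight-plated cells and left 2hr at 37C. ATP-based CellTiter-Glo luminescence then measures viable cells.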

[16] = qHTS assay to identify small molecule agonists of the sonic hedgehog signaling (Shh) pathway - cell viability counter screen (AID 1259366); note: nearly all actives have a fitted effect of over 50% in size
Summary of the method: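 Cells are plated at 2,000 per well and left 4hr at 37C, 5% CO2 before compound addition. After 23hr of treatment, CellTiter-Fluor reagent is added for 1hr at 37C and fluorescence is measured.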

[17] = qHTS assay to identify small molecule antagonists of the sonic hedgehog signaling (Shh) pathway - cell viability counter screen (AID 1259367); note: nearly all actives have a fitted effect of over 55% in size
Summary of the method: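 Conditioned medium drove Shh signaling in 3T3 Gli1-Luc cells exposed to compounds at 37C and 5% CO2. Viability was determined from CellTiter-Fluor fluorescence, with reagent incubated 1 hr after 23 hr of treatment.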

[18] = qHTS assay to identify small molecule agonists of the sonic hedgehog signaling (Shh) pathway (AID 1259368; calls by dose curve;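 note: NIH/3T3-derived 3T3Gli1-Luc cells carrying a stable Gli1-driven firefly luciferase reporter; series mostly up to about 92 µM; nearly all actives have a fitted effect of over 15% in size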)
Summary of the method: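 Luminescence was read after 30 min at room temperature with luciferase reagent. Before that, 3T3Gli1-Luc cells (NIH/3T3 clone, stable Gli1-Luc reporter; 2,000/well) were exposed to compounds for 24 hr at 37C, 5% CO2, compounds being added 4 hr post-plating.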

[19] = qHTS assay to identify small molecule phospholipidosis (PLD) inducers (AID 1259344; active = well fitted curve in the direction sought with a large enough effect; an effect the other way counts as inactive or inconclusive)
Summary of the method: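 After 4 h attachment on collagen I, HepG2 cells were dosed with compound alongside LipidTOX Red, kept 24 h at 37 C, fixed, and imaged for lamellar phospholipid pits.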

[20] = A CellTox Green Cytotoxicity Assay to monitor cytotoxicity in HepG2 cells - 0 hour (AID 1224882); note: nearly all actives have a fitted effect of over 35% in size
Summary of the method: as §2
% is set by controls: 0 for no effect and ±100 for the full control effect.

Chain of Estrogen receptor (Homo sapiens) (P03372 whole entry, looked up): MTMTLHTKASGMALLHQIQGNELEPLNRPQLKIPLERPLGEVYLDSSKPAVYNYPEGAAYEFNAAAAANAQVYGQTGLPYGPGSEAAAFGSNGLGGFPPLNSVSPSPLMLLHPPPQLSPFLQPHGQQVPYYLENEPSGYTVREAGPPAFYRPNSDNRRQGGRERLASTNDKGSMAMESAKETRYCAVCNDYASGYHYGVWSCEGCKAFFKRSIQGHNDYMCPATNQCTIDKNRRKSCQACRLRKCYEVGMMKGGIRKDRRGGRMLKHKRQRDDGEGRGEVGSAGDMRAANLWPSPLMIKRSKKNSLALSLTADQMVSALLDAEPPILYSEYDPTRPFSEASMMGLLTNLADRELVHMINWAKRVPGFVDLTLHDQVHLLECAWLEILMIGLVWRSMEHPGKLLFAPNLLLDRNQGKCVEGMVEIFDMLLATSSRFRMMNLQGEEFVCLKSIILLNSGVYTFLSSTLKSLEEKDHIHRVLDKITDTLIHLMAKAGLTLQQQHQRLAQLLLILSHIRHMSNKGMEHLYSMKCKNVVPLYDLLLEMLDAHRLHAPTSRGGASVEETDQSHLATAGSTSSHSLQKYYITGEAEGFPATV
Chain of Androgen receptor (Homo sapiens) (P10275 whole entry, looked up): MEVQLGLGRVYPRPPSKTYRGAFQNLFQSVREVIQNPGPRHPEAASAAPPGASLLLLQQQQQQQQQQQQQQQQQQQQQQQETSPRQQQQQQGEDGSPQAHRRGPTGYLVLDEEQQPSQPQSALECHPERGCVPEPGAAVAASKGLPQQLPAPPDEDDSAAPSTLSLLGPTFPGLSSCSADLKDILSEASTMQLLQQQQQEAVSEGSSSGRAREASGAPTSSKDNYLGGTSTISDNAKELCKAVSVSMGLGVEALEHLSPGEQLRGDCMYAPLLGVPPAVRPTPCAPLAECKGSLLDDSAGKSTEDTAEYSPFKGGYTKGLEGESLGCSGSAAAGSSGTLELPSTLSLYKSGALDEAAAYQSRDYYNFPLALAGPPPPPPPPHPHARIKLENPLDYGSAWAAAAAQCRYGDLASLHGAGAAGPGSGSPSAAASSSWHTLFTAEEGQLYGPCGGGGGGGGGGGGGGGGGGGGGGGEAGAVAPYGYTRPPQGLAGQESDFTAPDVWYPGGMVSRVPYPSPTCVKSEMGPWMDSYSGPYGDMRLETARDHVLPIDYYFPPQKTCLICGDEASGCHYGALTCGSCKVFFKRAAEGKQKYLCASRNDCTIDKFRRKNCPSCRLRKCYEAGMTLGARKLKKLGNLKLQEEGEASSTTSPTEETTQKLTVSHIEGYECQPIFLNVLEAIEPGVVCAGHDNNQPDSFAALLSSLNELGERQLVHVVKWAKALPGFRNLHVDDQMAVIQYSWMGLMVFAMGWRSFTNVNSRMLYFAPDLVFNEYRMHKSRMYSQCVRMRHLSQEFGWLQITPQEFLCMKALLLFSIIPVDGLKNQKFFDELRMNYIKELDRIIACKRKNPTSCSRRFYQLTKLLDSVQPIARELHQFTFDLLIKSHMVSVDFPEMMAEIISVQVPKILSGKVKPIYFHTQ

c1ccc(-c2ccccn2)nc1
inactive: Potency [1] | Potency [2] | Potency [3] | Potency [4] | Potency [5] | Potency [6] | Potency [7] | Potency [8] | Potency [9] | Potency [10] | Potency [11] | Potency [12] | Potency [13] | Potency [14] | Potency [15] | Potency [16] | Potency [17] | outcome [18]

CC(C)(C)Cl
inactive: Potency [1] | Potency [2] | Potency [3] | Potency [4] | Potency [5] | Potency [6] | Potency [7] | Potency [8] | Potency [9] | Potency [10] | Potency [11] | Potency [13] | Potency [14] | Potency [16] | Potency [17] | outcome [18]

CC(C)(C)OCC1CO1 (stereo not drawn)
inactive: Potency [1] | Potency [2] | Potency [3] | Potency [4] | Potency [5] | Potency [6] | Potency [7] | Potency [8] | Potency [9] | Potency [10] | Potency [11] | Potency [14] | Potency [15] | Potency [16] | Potency [17] | outcome [18]

C[N+](C)(C)CCOC(=O)CCC(=O)OCC[N+](C)(C)C
inactive: Potency [1] | Potency [2] | Potency [3] | Potency [4] | Potency [5] | Potency [7] | Potency [8] | Potency [9] | Potency [10] | Potency [11] | Potency [13] | Potency [19] | Potency [15] | Potency [16] | Potency [17] | outcome [18]

CCCCC(CC)CN1C(=O)C2C3C=CC(C3)C2C1=O (stereo not drawn)
inactive: Potency [2] | Potency [3] | Potency [4] | Potency [7] | Potency [9] | Potency [10] | Potency [11] | Potency [14] | Potency [15] | Potency [16] | outcome [18]
active: Potency [1] 30.9 µM

COc1ccc(C(=O)Nc2nc3ccccc3c(NCc3ccccc3)c2C#N)cc1
active: Potency [13] 10.9 µM
inactive: Potency [1] | Potency [20] | Potency [3] | Potency [5] | Potency [7] | Potency [8] | Potency [9] | Potency [10] | Potency [11] | Potency [14] | Potency [15] | outcome [18]

CCCCCCCC#N
inactive: Potency [1] | Potency [2] | Potency [3] | Potency [4] | Potency [5] | Potency [6] | Potency [7] | Potency [8] | Potency [9] | Potency [10] | Potency [11] | Potency [14] | Potency [15] | outcome [18]

CCCCOC(=O)CCCCCCCC(=O)OCCCC
inactive: Potency [1] | Potency [2] | Potency [3] | Potency [4] | Potency [5] | Potency [7] | Potency [9] | Potency [10] | Potency [11] | Potency [14] | Potency [15] | Potency [17] | outcome [18]

O=C(O)CNCC(=O)O
inactive: cytotoxicity increase [1] 4.03% [at 6.97 µM] | cytotoxicity increase [2] -4.58% [at 6.97 µM] | cytotoxicity increase [3] -1.38% [at 6.97 µM] | activity change, negative = cytotoxic [4] -0.86% [at 6.97 µM] | activity change, negative = cytotoxicity [5] -8.06% [at 6.97 µM] | activity change, negative = cytotoxicity [6] -7.77% [at 6.97 µM] | cytotoxicity increase [9] 3.91% [at 6.97 µM] | activity change, negative = cytotoxicity [10] 0.833% [at 8.39 µM] | viability change, negative = cytotoxic [11] -0.633% [at 8.39 µM] | activity, negative = inhibition [12] -3.67% [at 8.39 µM] | activity change, negative = inhibition [13] -6.61% [at 8.39 µM] | activity change, negative = inhibition [14] 10.7% [at 8.39 µM] | viability change, negative = cytotoxic [16] 1.7% [at 8.39 µM] | viability change, negative = cytotoxic [17] 3.32% [at 8.39 µM] | activity change [18] 0.375% [at 8.39 µM]

CCCCCCCCCCCc1ccccc1
inactive: Potency [1] | Potency [2] | Potency [3] | Potency [4] | Potency [5] | Potency [7] | Potency [8] | Potency [9] | Potency [10] | Potency [11] | Potency [13] | Potency [14] | Potency [15] | Potency [17] | outcome [18]

COc1cccc(N(C)C(=S)Oc2ccc3c(c2)CCCC3)n1
inactive: Potency [1] | Potency [3] | Potency [4] | Potency [5] | Potency [6] | Potency [7] | Potency [8] | Potency [9] | Potency [10] | Potency [11] | Potency [13] | Potency [19] | Potency [15] | Potency [16] | Potency [17] | outcome [18]

COc1cc2nc(N3CCN(C(=O)C4COc5ccccc5O4)CC3)nc(N)c2cc1OC (stereo not drawn)
inactive: Potency [1] | Potency [3] | Potency [4] | Potency [7] | Potency [9] | Potency [11] | Potency [19] | Potency [14] | Potency [16] | Potency [17] | outcome [18]
active: Potency [2] 23.9 µM | Potency [5] 21.3 µM | Potency [8] 10.7 µM

Cc1[nH]c(C)c(Cl)c(=O)c1Cl
inactive: cytotoxicity increase [1] -3.98% [at 15.8 µM] | cytotoxicity increase [3] -1.54% [at 15.8 µM] | activity change, negative = cytotoxic [4] 0.907% [at 15.8 µM] | activity change, negative = cytotoxicity [5] -19.4% [at 15.8 µM] | activity change, negative = cytotoxicity [6] -23.4% [at 15.8 µM] | activity change [7] -2.28% [at 15.8 µM, hits give high values] | activity change, negative = cytotoxicity [8] -1.76% [at 15.8 µM] | cytotoxicity increase [9] -4.87% [at 15.8 µM] | activity change, negative = cytotoxicity [10] -5.47% [at 19 µM] | viability change, negative = cytotoxic [11] 1.2% [at 19 µM] | Potency [13] | Potency [19] | viability change, negative = cytotoxic [16] 6.9% [at 19 µM] | viability change, negative = cytotoxic [17] 1.87% [at 19 µM] | activity change [18] -0.115% [at 18.9 µM]

O=C(O)c1ccc(-n2nc(-c3ccccc3O)nc2-c2ccccc2O)cc1
inactive: Potency [1] | Potency [2] | Potency [3] | Potency [4] | Potency [5] | Potency [6] | Potency [7] | Potency [8] | Potency [9] | Potency [11] | PLD induction [19] -4.07% [at 1.53 µM] | Potency [14] | Potency [15] | Potency [17] | outcome [18]

Cc1cc(C(=O)O)ccc1[N+](=O)[O-]
inactive: Potency [1] | Potency [2] | Potency [3] | Potency [4] | Potency [5] | Potency [6] | Potency [8] | Potency [9] | Potency [10] | Potency [11] | Potency [13] | Potency [14] | Potency [15] | Potency [17] | outcome [18]
